Source: PubChem BioAssay (National Center for Advancing Translational Sciences (NCATS))
Hits are enriched below; roughly 2.4% of the tested compounds scored in any of these assays.
PINK1 modulator: A Quantitative High throughput Screen to Identify Chemical Modulators of PINK1 Expression. PINK1 immunofluorescence, high-content cytometry, 24 h. Potency, µM (top dose mostly 76.6 µM), without a hit: at the highest dose activation (PINK1 increase), usual class: activators. 0.2% of 410,000 active. AID 624263, 2012; active = well fitted activation curve with a large enough effect; inconclusive = small, poorly fitted or top-dose-only effect; cell line not stated here; note: % of control where 0% means no effect; nearly all actives have a fitted effect of over 65% in size
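Fluorescence from anti-PINK1 antibody, together with nuclear and cell stains, was scanned on a laser-scanning cytometer. Before staining, stable-line cells were incubated 24 hours with compounds at 5 concentrations; primary antibody 12 h at 10 degrees C.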
Epigenetic reg: Quantitative High-Throughput Screen for Regulators of Epigenetic Control; murine LDR cells, GFP reporter derepression, 30 h; Potency, µM (titrated, usually from 53.9 µM), inactives show at the top dose GFP activation, hits mostly activators; 0.2% of 280,000 active; AID 1865, 2009; note: % of control where 0% means no effect; nearly all actives have a fitted effect of over 60% in size
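GFP-positive cell count by laser-scanning cytometry (objects 20–120 um) after 30 h, 37 C compound exposure of murine LDR cells; reporter is CMV-GFP integrated at a silenced locus, inducible by HDAC or DNMT inhibitors.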
A549 viability: Nrf2 qHTS screen for inhibitors: counterscreen for cytotoxicity. AID 504648, 2011. 0.16% of 390,000 active. A549 ARE-Fluc cells, CellTiter-Fluor viability, 18-24 h. Potency, µM (titrated, usually from 46 µM), without a hit: at the highest dose activity change, negative = cytotoxicity, most hits filed as inhibitors; note: % is set by controls: 0 for no effect and ±100 for the full control effect
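Cytotoxicity counterscreen: CellTiter-Fluor fluorescence was measured in A549 ARE_Fluc cells after 18-24 h of compound exposure in a concentration series. The subsequent BugLite luminescent read reports ARE-luciferase activity.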
Nrf2 inh: Nrf2 qHTS screen for inhibitors | Potency, µM (highest dose often 46 µM), without a hit: at the top dose activity change, negative = inhibition, usual class: inhibitors | AID 504444, 2011 | 2.1% of 360,000 active | A549 ARE-Fluc reporter, luciferase luminescence, 18-24 h; note: % is set by controls: 0 for no effect and ±100 for the full control effect; nearly all actives have a fitted effect of over 60% in size
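In this cell-based qHTS, ARE-driven firefly luciferase in A549 cells reports Nrf2 activity; the luminescent signal after BugLite lysis is the measured value, with a prior CellTiter-Fluor read for cell health.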
Nrf2 activator: qHTS of Nrf2 Activators. AREc32 ARE-luciferase reporter (MCF7-derived line), luminescence, 24 h. Potency, µM (top dose mostly 46.1 µM), without a hit: top-dose activation, actives largely listed as activators. 0.31% of 410,000 active; note: % of control where 0% means no effect; nearly all actives have a fitted effect of over 65% in size
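Reporter line AREc32 (ARE-Fluc), seeded overnight in OPTI-MEM with 5% FBS; compound pin-transferred, 24 hr at 37 deg C, 5% CO2; luminescent read-out.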
An asterisk follows results filed as active; [ ] = another dose, or the depositor's remark. Unless noted, calls come from the whole dose curve; as a rule, active = well fitted curve in the direction sought with a large enough effect; inconclusive = small, poorly fitted or top-dose-only effect, or another doubt; inactive = no such curve, though single readings can be large; an effect the other way counts as inactive or inconclusive. Potency is the fitted concentration of half-maximal effect.

Cc1cc(C(=O)N/N=C/c2c(C)nn(-c3ccccc3)c2C)n[nH]1 was read as PINK1 modulator -0.2%, Epigenetic reg -1.0%, A549 viability 0.5%, Nrf2 inh -0.8% and Nrf2 activator 1.7%.
O=C(O)CCSc1nc2ccccc2s1 was read as PINK1 modulator 3.6%[38.3 µM], Epigenetic reg 0.0%, A549 viability 0.5%, Nrf2 inh 13µM* and Nrf2 activator -1.7%.
Screening COc1ccc(-n2c(C)cc(C(=O)NC3CCCCC3)c2C)cc1 returned Epigenetic reg -1.1%, A549 viability -8.3%, Nrf2 inh inconclusive and Nrf2 activator 17.8µM*.
Screening Cc1ccccc1OCCSc1nc2ccc(NC(=O)c3cccs3)cc2s1 returned PINK1 modulator 1.8%, Epigenetic reg -2.4%, A549 viability -9.2%, Nrf2 inh inconclusive and Nrf2 activator 2.9%.
Screening CCCN1CNc2c(c(=O)[nH]c(=S)n2CCc2cccc(OC)c2)C1 returned PINK1 modulator 0.3%, A549 viability 4.3% and Nrf2 inh inconclusive.
Screening O=S(=O)(O)c1cc(O)c(N=Nc2ccc(O)cc2O)c2ccccc12 returned PINK1 modulator -1.8%, A549 viability 20.6µM*, Nrf2 inh inconclusive and Nrf2 activator 4.7%.
For CC(C)[C@@H](CC(=O)N[C@@H]1CCNC[C@H]1C(=O)N[C@H](CC(=O)N[C@@H](CCC(=O)O)CC(=O)O)Cc1ccccc1)NC(=O)C[C@H](CO)NC(=O)[C@@H]1CCCC[C@H]1N the results were Epigenetic reg -1.1%.
Screening COCCn1c(C)cc(C2=NNC(=NC3CC3)SC2)c1C returned PINK1 modulator 0.4%, Epigenetic reg -0.9%, A549 viability -8.7%, Nrf2 inh 0.581µM* and Nrf2 activator -2.8%.
`COc1ccc(N2CCN(C(=O)Cn3nc(Cc4cccnc4)c4ccccc4c3=O)CC2)cc1` gave PINK1 modulator -0.5%, Epigenetic reg 5.0%, A549 viability 4.3%, Nrf2 inh -26.5% and Nrf2 activator 2.4%.
CCOC(=O)N1CCC(NC(=O)c2ccc3c(c2)N(Cc2ccc(F)cc2)CCS3)CC1 was read as PINK1 modulator 0.3%, Epigenetic reg 0.8%, A549 viability -12.8%, Nrf2 inh 25.9µM* and Nrf2 activator -0.5%.
For CCCC(C)C(=O)Nc1nc(C)c(-c2csc(Nc3cc(Cl)ccc3C)n2)s1 (stereo unspecified) the results were PINK1 modulator -0.3%, Epigenetic reg 0.0%, A549 viability -2.8%, Nrf2 inh 23.1µM* and Nrf2 activator -0.4%.
For CS(=O)c1nc(-c2ccc(Br)cc2)cc(-c2ccccc2)c1C#N (stereo unspecified) the results were PINK1 modulator -8.4%[38.3 µM], Epigenetic reg -1.1%, A549 viability inconclusive, Nrf2 inh 14.6µM* and Nrf2 activator 0.1%.
`C/C(=N\NC(=O)CCc1ccccc1)C1C(=O)c2ccccc2C1=O` gave PINK1 modulator 0.3%, Epigenetic reg 1.8%, A549 viability -18.8%, Nrf2 inh inconclusive and Nrf2 activator -0.3%.
Screening CSc1cc2c(s1)c1cnn(Cc3cccc(N)c3)c(=O)c1n2C returned A549 viability -1.7% and Nrf2 inh -10.1%.
For O=C(Cn1cnc2ccccc21)Nc1ccc2c(c1)OCCCO2 the results were PINK1 modulator 1.7%, A549 viability -14.5%, Nrf2 inh 13µM* and Nrf2 activator 0.3%.
Screening COc1cc(C)ccc1OCC(=O)OCC(=O)c1[nH]c(C)c(C(C)=O)c1C returned PINK1 modulator 0.2%, A549 viability -0.3%, Nrf2 inh -2.7% and Nrf2 activator -0.3%.
`CN=C1NN=C(c2cc(C)n(-c3c(C)n(C)n(-c4ccccc4)c3=O)c2C)CS1` gave PINK1 modulator -1.2%, Epigenetic reg 1.0%, A549 viability -0.3%, Nrf2 inh 17.3% and Nrf2 activator -1.0%.
Screening CN(C)C(=O)COC(=O)c1ccccc1OCC(=O)Nc1ccc(Br)cc1 returned PINK1 modulator 0.7%.
